In a collection of fitness landscapes (doi:10.1038/s41467-024-54723-y) one finds TetR repression strength data, which are given here for 102 sequences.

Over roughly 18,000 sequences, “TetR repression strength (sort-seq, GFP reporter)” has its median near 0.23; the highest 2% begin near 0.68. This is one part of a sample in which the highest values are shown more often than they occur.

The target of this assay is TetR (class B, Tn10) (UniProt P04483). The assay can be described thus: TetR repression strength (sort-seq, GFP reporter) (relative to tetO2 = 1); higher = stronger repression. To be noted: E. coli. The method, boiled down: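 Three independent transformations of E. coli SIG10-MAX were made with a low-copy plasmid library randomizing eight operator positions between a constitutive promoter and sfGFP, with constitutive TetR. Following 5 h at 37 °C in LB plus 50 µg/mL chloramphenicol, 10^6 cells went through FACS into 13 fluorescence bins, and each bin was sequenced by Illumina. Repression strength was defined as the top bin index plus one minus the read-weighted mean bin, divided by the unaltered operator's value. Averages included only members reaching ≥30 reads in all replicates with a CV ≤0.5.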
Sequence of TetR (class B, Tn10) (P04483 whole entry): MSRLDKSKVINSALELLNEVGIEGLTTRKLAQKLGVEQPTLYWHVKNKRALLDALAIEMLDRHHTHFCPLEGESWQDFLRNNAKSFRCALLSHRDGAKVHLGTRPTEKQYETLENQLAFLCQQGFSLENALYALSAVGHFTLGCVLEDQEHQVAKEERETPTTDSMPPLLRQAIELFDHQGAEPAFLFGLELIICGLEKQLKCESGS
Sequence TCCCGCGTAGTTGTTGAGA showed a TetR repression strength of 0.402.

TCCCGACCAGTGCGGGAGA displayed a TetR repression strength of 0.222.

TCCCGTGAAGTGGGCGAGA registered a TetR repression strength of 0.0935.

As to TCCCGTTAAGTGCTAGAGA, the TetR repression strength turned out to be 0.685.

As to TCCCGGCCAGTTGTTGAGA, the TetR repression strength was 0.199.

Regarding TCCCACGTAGTGCAAGAGA, the TetR repression strength stood at 0.62.

Sequence TCCCGGATAGTAGCGGAGA showed a TetR repression strength of 0.329.

In turn, TCCCGCTGAGTGTCAGAGA returned a TetR repression strength of 1.09.

For TCCCGAAAAGTGCAGGAGA, the TetR repression strength turned out to be 0.26.

The sequence TCCCTCAGAGTTGGTGAGA gave a TetR repression strength of 1.2.

Sequence TCCCCATGAGTAATTGAGA had a TetR repression strength of 0.334.

For TCCCTCAAAGTGTACGAGA, the TetR repression strength was determined as 0.165.

In turn, TCCCTTAGAGTGGTCGAGA gave a TetR repression strength of 0.215.

In turn, TCCCTGTCAGTGGCAGAGA had a TetR repression strength of 0.545.

Regarding TCCCGTCTAGTAGCAGAGA, the TetR repression strength was determined as 0.634.

Turning to TCCCGTCAAGTGCCGGAGA, the TetR repression strength is 0.325.

In turn, TCCCACTCAGTTATAGAGA came in with a TetR repression strength of 0.661.

In turn, TCCCGGGCAGTACACGAGA gave a TetR repression strength of 0.318.

Consider TCCCAGTCAGTGACAGAGA, for which the TetR repression strength was 0.416.

As for TCCCTTAAAGTATTAGAGA, the TetR repression strength was 0.252.

TCCCAGGGAGTGCCGGAGA registered a TetR repression strength of 0.19.

In turn, TCCCTATCAGTGACGGAGA showed a TetR repression strength of 0.472.

With TCCCGAGTAGTTAAGGAGA, the TetR repression strength was 0.21.

Consider TCCCGGTCAGTGACAGAGA, for which the TetR repression strength was 0.666.

The sequence TCCCGCTGAGTTACGGAGA returned a TetR repression strength of 0.652.

Sequence TCCCTGGAAGTGTTCGAGA returned a TetR repression strength of 0.277.

Regarding TCCCCTTCAGTGAAGGAGA, the TetR repression strength turned out to be 0.702.

In the case of TCCCTTTCAGTTATTGAGA, the TetR repression strength is 0.55.

On to TCCCGGCTAGTCACTGAGA, for which the TetR repression strength was 0.256.

For the sequence TCCCGTTTAGTCGCGGAGA, the TetR repression strength was determined as 0.215.

For TCCCGAGGAGTAAGTGAGA, the TetR repression strength came to 0.204.

In turn, TCCCTGTCAGTGATAGAGA came in with a TetR repression strength of 0.863.

Regarding TCCCGGAGAGTTTCTGAGA, the TetR repression strength is 0.191.

TCCCCGAAAGTCATAGAGA registered a TetR repression strength of 0.452.

As for TCCCGTTCAGTACGCGAGA, the TetR repression strength is 0.912.

Sequence TCCCGTTGAGTCGGCGAGA came in with a TetR repression strength of 0.157.

Take TCCCATCTAGTTGGAGAGA: the TetR repression strength came to 0.371.

As for TCCCGAGGAGTGCTCGAGA, the TetR repression strength came out at 0.126.

Turning to TCCCCACTAGTAAATGAGA, the TetR repression strength was determined as 0.726.

On to TCCCCCTCAGTTGTAGAGA, for which the TetR repression strength amounted to 0.237.

Sequence TCCCTTCAAGTTTGAGAGA showed a TetR repression strength of 0.185.

For TCCCTAGAAGTTTAAGAGA, the TetR repression strength came out at 0.0122.

TCCCTCCAAGTGGGAGAGA came in with a TetR repression strength of 0.14.

TCCCTTGTAGTGAATGAGA showed a TetR repression strength of 0.277.

On to TCCCTGATAGTCGAAGAGA, for which the TetR repression strength was 1.14.

As for TCCCTATCAGTGCGAGAGA, the TetR repression strength was determined as 0.452.

As for TCCCGTAGAGTCGATGAGA, the TetR repression strength amounted to 0.715.

As to TCCCATACAGTGCGCGAGA, the TetR repression strength amounted to 0.394.

On to TCCCCCAAAGTGAAGGAGA, for which the TetR repression strength worked out at 0.104.

With TCCCTTCTAGTCTTTGAGA, the TetR repression strength turned out to be 0.693.

For the sequence TCCCCCTGAGTCATTGAGA, the TetR repression strength came out at 0.526.

TCCCGGACAGTCGTCGAGA returned a TetR repression strength of 0.892.

Regarding TCCCAGTGAGTCGTGGAGA, the TetR repression strength was found to be 0.25.

The sequence TCCCTACGAGTACTCGAGA yielded a TetR repression strength of 0.207.

In turn, TCCCAAGGAGTGGGTGAGA displayed a TetR repression strength of 0.185.

TCCCCATGAGTAGTCGAGA displayed a TetR repression strength of 1.03.

Sequence TCCCATCTAGTATCTGAGA had a TetR repression strength of 0.199.

For TCCCGACGAGTACATGAGA, the TetR repression strength was determined as 0.629.

With TCCCAGTCAGTAGGCGAGA, the TetR repression strength is 0.16.

TCCCTTGGAGTATATGAGA gave a TetR repression strength of 0.119.

Take TCCCTATCAGTGCCAGAGA: the TetR repression strength amounted to 0.743.

The sequence TCCCTGGCAGTCGGGGAGA showed a TetR repression strength of 0.473.

In the case of TCCCTTGGAGTCGTTGAGA, the TetR repression strength came out at 0.304.

Consider TCCCAGACAGTCATTGAGA, for which the TetR repression strength was 0.375.

Sequence TCCCTTACAGTCTACGAGA registered a TetR repression strength of 0.405.

TCCCCGGGAGTGAGGGAGA showed a TetR repression strength of 0.13.

For the sequence TCCCATTCAGTGCACGAGA, the TetR repression strength turned out to be 0.691.

Consider TCCCCGACAGTGACTGAGA, for which the TetR repression strength was 0.207.

For the sequence TCCCATTGAGTGCACGAGA, the TetR repression strength amounted to 0.443.

As for TCCCGAGCAGTGTGAGAGA, the TetR repression strength was 0.175.

In turn, TCCCGATCAGTTAGGGAGA registered a TetR repression strength of 0.313.

Consider TCCCCATTAGTGTACGAGA, for which the TetR repression strength was 0.425.

TCCCCTTGAGTGGACGAGA: the TetR repression strength came out at 0.325.

Take TCCCTAACAGTTACAGAGA: the TetR repression strength came to 0.203.

For the sequence TCCCAGGGAGTAAAGGAGA, the TetR repression strength was found to be 0.188.

In the case of TCCCACGAAGTAATAGAGA, the TetR repression strength stood at 0.379.

Regarding TCCCCGAGAGTGTGTGAGA, the TetR repression strength worked out at 0.248.

TCCCGAGTAGTCACTGAGA gave a TetR repression strength of 0.231.

TCCCTTCCAGTTTCAGAGA returned a TetR repression strength of 0.819.

Take TCCCTGTAAGTGACGGAGA: the TetR repression strength amounted to 0.796.

Sequence TCCCAGTGAGTCTTTGAGA returned a TetR repression strength of 0.339.

On to TCCCGCTCAGTGACAGAGA, for which the TetR repression strength was determined as 0.715.

The sequence TCCCCTCTAGTAGGTGAGA came in with a TetR repression strength of 0.12.

TCCCATGAAGTAAGGGAGA: the TetR repression strength worked out at 0.284.

For TCCCTTAAAGTATGCGAGA, the TetR repression strength came out at 0.238.

Take TCCCCCACAGTGTAAGAGA: the TetR repression strength worked out at 0.183.

Regarding TCCCAGCGAGTATGAGAGA, the TetR repression strength is 0.0754.

Regarding TCCCGCTGAGTTAGGGAGA, the TetR repression strength is 0.929.

Regarding TCCCTAACAGTCGGCGAGA, the TetR repression strength came to 0.163.

Turning to TCCCTCACAGTCAGTGAGA, the TetR repression strength was 0.302.

With TCCCACCAAGTAGGAGAGA, the TetR repression strength came out at 0.285.

For TCCCTGTCAGTACAGGAGA, the TetR repression strength was 0.118.

Sequence TCCCTTTTAGTGCCTGAGA registered a TetR repression strength of 0.325.

TCCCGTGCAGTGCTAGAGA registered a TetR repression strength of 0.38.

TCCCTTAAAGTACACGAGA returned a TetR repression strength of 0.377.

TCCCCCCGAGTCGACGAGA returned a TetR repression strength of 0.239.

In turn, TCCCGACGAGTAAGTGAGA displayed a TetR repression strength of 0.0202.

Sequence TCCCGAACAGTGGGTGAGA showed a TetR repression strength of 0.949.

In turn, TCCCGATCAGTGGCCGAGA returned a TetR repression strength of 0.565.

For TCCCCCGTAGTGGGAGAGA, the TetR repression strength came out at 0.312.

Sequence TCCCGCCAAGTAAAAGAGA showed a TetR repression strength of 0.298.

TCCCGAGGAGTGGCTGAGA displayed a TetR repression strength of 0.0686.
